The source of these data is PubChem BioAssay (NCI).

Values joined by “and” are separate entries in the source; they are usually repeats but may differ in a detail not shown here. Equal values may be shown once. This is part of a sample that, as a whole, favours compounds with a hit. Of some 79,000 tested, about 15% had one in any assay. Where a structure was tested more than once in an assay, its records may differ in their call. Active and inactive are the calls of the source. No stated cut-off is given here; in the data, active means growth inhibition above about 70%; inactive means the rest.

Assay [1] in a line: NCI Yeast Anticancer Drug Screen. Data for the rad50 strain (AID 155).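 Further: 0% = growth of vehicle-only cultures of the same strain.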 To be noted: S. cerevisiae rad50 strain growth inhibition; at 50.0 µM; stronger effect = higher value. In a few lines:
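Readout: growth inhibition relative to vehicle-treated cultures. Compound exposure was carried out in a genetically defined yeast strain deficient in DNA damage repair.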

A short description of assay [2]: NCI Yeast Anticancer Drug Screen. Data for the mec2-1 strain (AID 157). To be noted: S. cerevisiae mec2-1 strain, at 50.0 µM, stronger effect = higher value. In a few lines: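 mec2-1 yeast strain, carrying an alteration in DNA damage repair or cell cycle control, was exposed to compounds; growth inhibition was measured relative to vehicle-treated controls.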
Assay [3] in a line: NCI Yeast Anticancer Drug Screen. Data for the sgs1 mgt1 strain (AID 161).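 Further: 0% = growth of cultures given vehicle only.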 To be noted: S. cerevisiae sgs1 mgt1 strain, at 50.0 µM, stronger effect = higher value. In a few lines:
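Percent growth inhibition was derived by comparing compound-exposed mutant yeast with vehicle-exposed cultures. The strain carries alterations in DNA damage repair.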

Assay [4] in a line: NCI Yeast Anticancer Drug Screen. Data for the cln2 rad14 strain (AID 165).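 Further: 0% = growth equal to vehicle treated cultures.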 To be noted: S. cerevisiae cln2 rad14 strain, at 50.0 µM, stronger effect = higher value. In a few lines:
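Yeast carrying cln2 and rad14 alterations (cell cycle control and DNA damage repair) were exposed to compounds. Growth inhibition was measured against vehicle-treated controls.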

The nature of assay [5]: NCI Yeast Anticancer Drug Screen. Data for the bub3 strain (AID 167). To be noted: S. cerevisiae bub3 mutant strain, at 50.0 µM, stronger effect = higher value. In a few lines:
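Readout: yeast growth inhibition, expressed relative to vehicle-only wells. The test organism is a mutant strain from a panel with lesions in DNA repair or checkpoint genes.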

The nature of assay [6]: NCI Yeast Anticancer Drug Screen. Data for the mlh1 rad18 strain (AID 175). To be noted: S. cerevisiae mlh1 rad18 strain growth inhibition; at 50.0 µM; stronger effect = higher value. In a few lines:
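Growth inhibition of the yeast strain was measured after compound exposure and expressed relative to vehicle-treated controls. The strain carries defined defects in DNA damage repair.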

Turning to `Nc1ncnc2c1nc(N1CCCCC1)n2C1OC(CO)C(O)C1O` (stereo not given), the growth inhibition in assay [1] was 27.9% (inactive) and -5.55% (inactive); in assay [2], 12.2% (inactive) and -0.15% (inactive); in assay [3], 9.9% (inactive); in assay [4], -38% (inactive) and -43.2% (inactive); in assay [5], 3.5% (inactive) and -5.1% (inactive); in assay [6] it was 2.6% (inactive) and -7.85% (inactive).
On to `C/C(=N\O)c1ccccc1`, for which the growth inhibition was -11.2% (inactive) and 18.9% (inactive) in assay [1]; -20.4% (inactive) and -5.5% (inactive) in assay [2]; -3.5% (inactive) and 13% (inactive) in assay [3]; 2.8% (inactive) and -13.4% (inactive) in assay [4]; 8.3% (inactive) and -2.6% (inactive) in assay [5]; -19.9% (inactive) and 14.5% (inactive) in assay [6].
For the compound `O=C(CCCC(=O)NO)NO`, the growth inhibition in assay [1] is 5.4% (inactive) and 2.75% (inactive); in assay [2] it was -2.25% (inactive) and 0.6% (inactive); in assay [3], -1.3% (inactive) and -6.9% (inactive); in assay [4], -8.15% (inactive) and -26.6% (inactive); in assay [5], -5.05% (inactive) and -22.9% (inactive); in assay [6] it was 2.65% (inactive) and -37.4% (inactive).
Take `CCCCCCCCCCSCC(CO)NC(=O)/C=C/c1c(C)[nH]c(=O)[nH]c1=O` (stereo not given): the growth inhibition in assay [1] is 1.95% (inactive) and 30.7% (inactive); in assay [2] it was -13.7% (inactive) and 15.2% (inactive); in assay [3], 2.45% (inactive) and 2% (inactive); in assay [4], -27.2% (inactive) and 14.8% (inactive); in assay [5], -14.4% (inactive) and -14% (inactive); in assay [6] it was 9.55% (inactive) and -47.1% (inactive).
With `O=C1CC(=P(c2ccccc2)(c2ccccc2)c2ccccc2)C(=O)N1c1ccccc1`, the growth inhibition is -24.2% (inactive) and 22.2% (inactive) in assay [1]; -15.6% (inactive) and -12% (inactive) in assay [2]; -7.95% (inactive) and 42.8% (inactive) in assay [3]; 5.05% (inactive) and 33.2% (inactive) in assay [4]; -9.45% (inactive) and 10.2% (inactive) in assay [5]; -12.8% (inactive) and 21.6% (inactive) in assay [6].
Consider `CN(C)CC1CCCC(CN(C)C)C1=O` (stereo not given), for which the growth inhibition in assay [1] was -13.4% (inactive) and -21.9% (inactive); in assay [2], 26.9% (inactive) and -9.95% (inactive); in assay [3], -16% (inactive) and -39.5% (inactive); in assay [4] it was 33% (inactive) and -30.4% (inactive); in assay [5], -16.1% (inactive) and -22.1% (inactive); in assay [6] it was -2% (inactive) and -13.8% (inactive).
For `O=C(O)/C=C/C=C/C(=O)O`, the growth inhibition was -5.1% (inactive) and 14.2% (inactive) in assay [1]; -4.45% (inactive) and -10.2% (inactive) in assay [2]; -3.8% (inactive) and -1.95% (inactive) in assay [3]; 7.8% (inactive) and -17.9% (inactive) in assay [4]; -0.8% (inactive) and -14.6% (inactive) in assay [5]; -10.6% (inactive) and 2.75% (inactive) in assay [6].
On to `NC(C(=O)O)C(O)C(=O)O` (stereo not given), for which the growth inhibition in assay [1] was -14% (inactive) and 2.7% (inactive); in assay [2] it was 5.85% (inactive) and 8.65% (inactive); in assay [3], 2.85% (inactive) and -6.75% (inactive); in assay [4], 10.4% (inactive) and -5.6% (inactive); in assay [5], -5.75% (inactive) and 4.05% (inactive); in assay [6], 0.55% (inactive) and -7.3% (inactive).
Turning to `O=c1[nH]c(F)nc2c1ncn2C1OC(CO)C(O)C1O` (stereo not given), the growth inhibition in assay [1] is -9.5% (inactive) and -20.3% (inactive); in assay [2], -5% (inactive) and -12.8% (inactive); in assay [3], -5.7% (inactive) and -20.9% (inactive); in assay [4], -16.4% (inactive) and 8.4% (inactive); in assay [5] it was 8.75% (inactive) and -10.6% (inactive); in assay [6] it was -21.2% (inactive) and 6% (inactive).
Take `c1ccc(C(c2ccccc2)N2CCCC2)cc1`: the growth inhibition was -4.05% (inactive) and 7.15% (inactive) in assay [1]; -14.7% (inactive) and 10.8% (inactive) in assay [2]; -5.7% (inactive) and 4.6% (inactive) in assay [3]; 41.1% (inactive) and -0.2% (inactive) in assay [4]; 2.25% (inactive) and 3.7% (inactive) in assay [5]; 25.9% (inactive) and -7% (inactive) in assay [6].
For the compound `CC(=O)Nc1cccc(N)c1`, the growth inhibition was 8.05% (inactive) and 12.3% (inactive) in assay [1]; -12% (inactive) and 6.65% (inactive) in assay [2]; 0.35% (inactive) and -3.95% (inactive) in assay [3]; 5.4% (inactive) and -40.4% (inactive) in assay [4]; 5.1% (inactive) and 0.7% (inactive) in assay [5]; 9.6% (inactive) and -1.3% (inactive) in assay [6].
In the case of `CCc1ccc(NCc2cc(OC)c(OC)c(OC)c2)cc1`, the growth inhibition in assay [1] is 22.8% (inactive) and 3.85% (inactive); in assay [2], -3.9% (inactive) and -6.2% (inactive); in assay [3], 25.9% (inactive) and 33% (inactive); in assay [4] it was -4.45% (inactive) and -2.55% (inactive); in assay [5] it was 40% (inactive) and 38.9% (inactive); in assay [6] it was -55.3% (inactive) and -23.8% (inactive).
On to `Nc1cc(S(=O)(=O)O)ccc1Cl`, for which the growth inhibition in assay [1] is 2.8% (inactive) and 1% (inactive); in assay [2], -15.7% (inactive) and -2.75% (inactive); in assay [3], 11.2% (inactive) and -20.6% (inactive); in assay [4] it was 10.1% (inactive) and -43.9% (inactive); in assay [5] it was 6.95% (inactive) and 14.1% (inactive); in assay [6], 3.95% (inactive) and -13.1% (inactive).
Take `Nc1ccc(C(=O)O)c(O)c1`: the growth inhibition is -8.6% (inactive) and 15.1% (inactive) in assay [1]; -7.4% (inactive) and -2.45% (inactive) in assay [2]; -4.15% (inactive) and -14.9% (inactive) in assay [3]; -40.9% (inactive) and 1.75% (inactive) in assay [4]; 0.25% (inactive) and -2.25% (inactive) in assay [5]; -8.05% (inactive) and 24.8% (inactive) in assay [6].
With `OCC1CCCCO1` (stereo not given), the growth inhibition in assay [1] is 0.3% (inactive) and 1.8% (inactive); in assay [2], -13.7% (inactive) and -6.7% (inactive); in assay [3], 2.4% (inactive) and -24.7% (inactive); in assay [4], -1.65% (inactive) and -37.9% (inactive); in assay [5], 7.65% (inactive) and -10.8% (inactive); in assay [6], 3% (inactive) and -8.4% (inactive).
Turning to `O=C1CC2(CC=CCC23OCCO3)CC(CI)O1` (stereo not given), the growth inhibition in assay [1] is -14.1% (inactive) and 7.75% (inactive); in assay [2], -8.25% (inactive) and -1.25% (inactive); in assay [3], 3.1% (inactive) and 24.8% (inactive); in assay [4] it was 5.9% (inactive) and 5.1% (inactive); in assay [5], -10.2% (inactive) and 10.9% (inactive); in assay [6], 10.7% (inactive) and 9.55% (inactive).
On to `C[N+](C)(C)CCOC(=O)c1ccccc1CBr`, for which the growth inhibition in assay [1] was -10.6% (inactive) and 52.1% (inactive); in assay [2], 22.8% (inactive) and 96.6% (active); in assay [3], 16.8% (inactive) and 85.9% (active); in assay [4], 40.9% (inactive) and 97.7% (active); in assay [5], 35.5% (inactive) and 99.2% (active); in assay [6], 3.95% (inactive) and 64.9% (inactive).
`O=C(O)c1cc([N+](=O)[O-])ccc1Nc1ccccc1`: the growth inhibition in assay [1] was 10.8% (inactive) and -9.95% (inactive); in assay [2], 0.2% (inactive) and -12.4% (inactive); in assay [3] it was -7.05% (inactive) and -3.35% (inactive); in assay [4] it was 31.6% (inactive) and -28.6% (inactive); in assay [5], 18.6% (inactive) and -3.55% (inactive); in assay [6], 18.1% (inactive) and -6.2% (inactive).
With `O=C(O)CCCCCCCCCCCCC1C=CCC1` (stereo not given), the growth inhibition in assay [1] was -11.2% (inactive) and -0.55% (inactive); in assay [2] it was -31.5% (inactive) and -17.9% (inactive); in assay [3] it was 5.95% (inactive) and -4.1% (inactive); in assay [4], -4.4% (inactive) and 9.45% (inactive); in assay [5], -22.8% (inactive) and -16.8% (inactive); in assay [6], -11.2% (inactive) and -6.05% (inactive).
With `O=[N+]([O-])c1ccc(NCS(=O)(=O)O)cc1`, the growth inhibition in assay [1] was 6.95% (inactive) and -2% (inactive); in assay [2], -14.3% (inactive) and -7.9% (inactive); in assay [3] it was -9.35% (inactive) and 5.9% (inactive); in assay [4] it was -12.2% (inactive) and -15.8% (inactive); in assay [5] it was 8.55% (inactive) and -3.05% (inactive); in assay [6] it was 5.7% (inactive) and 17.8% (inactive).
